Only some compounds are listed: those with a hit (about 1.1% of all), similar ones and a draw of the others.
HePTP inh – inhibitors of human HePTP phosphatase, primary screen, biochemical, absorbance, leukemia target. AID 521, 2006. recombinant HePTP phosphatase activity, OD absorbance. inhibition, % at 20 µM. hit rate 0.64% among 110,000; in the data active = inhibition above about 50%
Hsp90 block – tumor Hsp90 inhibitors, primary screen, cell lysate, fluorescence polarization, NCI-N417 lysate. AID 429, 2006. hit rate 0.35% among 64,000. inhibition, % at 30 µM. Cy3B-geldanamycin FP displacement. Heat shock protein HSP 90-alpha (Homo sapiens), P07900;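 active = inhibition above 50%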
DUSP1 inh – MKP-1 phosphatase inhibitors, primary screen, biochemical, in vitro; Dual specificity protein phosphatase 1 (Homo sapiens), P28562; recombinant MKP-1, OMFP hydrolysis fluorescence; inhibition, %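 (compounds tested at a single concentration somewhere between 10 and 100 µM)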; hit rate 0.15% among 65,000; AID 374, 2006;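 active = inhibition above about 50%, limit read from the data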
BAP1 inh – inhibitors of BAP1 deubiquitinase, primary screen, biochemical, Ub-AMC fluorescence, kinetic | AID 436, 2006 | hit rate 0.48% among 72,000 | recombinant BAP1, Ub-AMC hydrolysis fluorescence kinetic; active compounds read low | Ubiquitin carboxyl-terminal hydrolase BAP1 (Homo sapiens), Q92560 | calls only at 20 µM;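 active = activity remaining at or below 50% of control, provided the compound also passes the data quality filters; inactive = the rest, including low values that fail the filters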
Target sequence (Q92560 whole entry, looked up): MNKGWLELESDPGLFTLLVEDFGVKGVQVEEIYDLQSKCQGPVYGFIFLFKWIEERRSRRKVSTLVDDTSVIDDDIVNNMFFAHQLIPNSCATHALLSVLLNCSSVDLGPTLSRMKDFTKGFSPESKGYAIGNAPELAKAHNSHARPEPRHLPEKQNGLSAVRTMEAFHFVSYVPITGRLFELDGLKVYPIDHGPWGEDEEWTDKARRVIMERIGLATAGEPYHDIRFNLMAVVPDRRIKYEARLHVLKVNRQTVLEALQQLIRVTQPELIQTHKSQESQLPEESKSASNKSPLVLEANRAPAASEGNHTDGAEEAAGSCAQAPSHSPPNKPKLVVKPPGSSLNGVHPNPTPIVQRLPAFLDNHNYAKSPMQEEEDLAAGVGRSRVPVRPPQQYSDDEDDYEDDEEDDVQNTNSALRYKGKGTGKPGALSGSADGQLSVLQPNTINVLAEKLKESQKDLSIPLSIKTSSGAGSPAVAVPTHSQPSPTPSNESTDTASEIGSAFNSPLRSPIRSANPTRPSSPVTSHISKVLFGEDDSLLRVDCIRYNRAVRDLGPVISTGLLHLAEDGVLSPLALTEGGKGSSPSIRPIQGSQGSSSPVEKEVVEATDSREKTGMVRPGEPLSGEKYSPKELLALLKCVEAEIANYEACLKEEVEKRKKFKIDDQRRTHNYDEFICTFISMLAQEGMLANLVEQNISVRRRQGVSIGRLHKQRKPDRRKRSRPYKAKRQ
Cdc25B inh – inhibitors of Cdc25B phosphatase catalytic domain, primary screen, biochemical, OMFP fluorescence; M-phase inducer phosphatase 2 (Homo sapiens), P30305; recombinant Cdc25B, OMFP fluorescence Ex485/Em525; inhibition, %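 (compounds tested at 10 µM final in the well)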; hit rate 0.1% among 65,000; AID 368, 2006; in the data active = inhibition above about 50%
Of the large screens only hits and unclear results are named; the others gave an inactive call.

CC(C)(C)c1ccc(CSc2nc3ccccc3c(=O)[nH]2)cc1	HePTP inh 69 (no result: Hsp90 block, DUSP1 inh, BAP1 inh, Cdc25B inh)
CCOc1cc(/C=C2/C(=O)NN(c3ccc(I)cc3)C2=O)ccc1O	HePTP inh 90 (no result: Hsp90 block, DUSP1 inh, BAP1 inh, Cdc25B inh)
Cc1nn(-c2ccccc2)c2sc(C(=O)OCN3C(=O)c4ccccc4C3=O)cc12	BAP1 inh active
CCOC(=O)Cc1csc(NC(=O)c2cccc(F)c2)n1	none (no result: Hsp90 block, DUSP1 inh, BAP1 inh, Cdc25B inh)
CN(C1=NC(=O)/C(=C\C(Cl)=C\c2ccc([N+](=O)[O-])cc2)S1)c1ccc(O)cc1	none (no result: Hsp90 block, DUSP1 inh, BAP1 inh, Cdc25B inh)
CCC(Oc1ccccc1)C(=O)Nc1ccc(S(N)(=O)=O)cc1 (stereo unspecified)	none (no result: Hsp90 block, DUSP1 inh, BAP1 inh, Cdc25B inh)
CC1(C)CC(=O)C2=C(C1)Nc1ccccc1N(C(=O)Cc1ccc(Cl)cc1)C2c1ccccc1F (stereo unspecified)	none (no result: HePTP inh, Hsp90 block, DUSP1 inh, Cdc25B inh)
Cc1c(Br)c(C(F)(F)F)nn1CC(=O)Nc1cccc(O)c1	none (no result: Hsp90 block, DUSP1 inh, BAP1 inh, Cdc25B inh)
COc1ccc(/C=C2/SC(=S)NC2=O)cc1OCc1ccc(Cl)cc1	none (no result: Hsp90 block, DUSP1 inh, BAP1 inh, Cdc25B inh)
O=c1oc2cc(O)c([N+](=O)[O-])cc2cc1-c1csc(-c2cc3ccccc3oc2=O)n1	HePTP inh 84 (no result: Hsp90 block, DUSP1 inh, BAP1 inh, Cdc25B inh)
CCOC(=O)c1ccc(N2NC(=O)/C(=C/c3cccc(I)c3)C2=O)cc1	none (no result: Hsp90 block, DUSP1 inh, BAP1 inh, Cdc25B inh)
COc1cc(/C=C2\SC(=S)N(NC(=O)c3ccncc3)C2=O)ccc1OCc1ccccc1Cl	none (no result: Hsp90 block, DUSP1 inh, BAP1 inh, Cdc25B inh)
Clc1cccc(/C=N/N2CCN(Cc3cccc4ccccc34)CC2)c1Cl	none (no result: Hsp90 block, DUSP1 inh, BAP1 inh, Cdc25B inh)
CN(C1=NC(=O)S/C1=C\c1ccc([N+](=O)[O-])cc1)c1ccc(O)cc1	HePTP inh 56 (no result: Hsp90 block, DUSP1 inh, BAP1 inh, Cdc25B inh)
N#CC1=C(N)NC(SCC(=O)c2ccc(Cl)cc2)=C(C#N)C12CCCC2	HePTP inh 104 (no result: Hsp90 block, DUSP1 inh, BAP1 inh, Cdc25B inh)
COc1ccc(N(CC(=O)NCc2ccco2)S(=O)(=O)c2ccccc2)cc1Cl	none (no result: Hsp90 block, DUSP1 inh, BAP1 inh, Cdc25B inh)
CC(C)(C)C1CCc2nc3ccccc3c(C(=O)O)c2C1 (stereo unspecified)	none (no result: Hsp90 block, DUSP1 inh, BAP1 inh, Cdc25B inh)
O=C(NC(CO)C(O)c1ccc([N+](=O)[O-])cc1)c1ccc2ccccc2n1 (stereo unspecified)	none (no result: Hsp90 block, DUSP1 inh, BAP1 inh, Cdc25B inh)
N#Cc1c(NC(=O)CSc2ncn(-c3ccccc3)n2)sc2c1CCCC2	none (not shown: BAP1 inh)
COC(=O)C1=C(C)N=C2SCCC(=O)N2C1c1cccs1 (stereo unspecified)	Cdc25B inh 54
CCOC(=O)c1ccc(N2NC(=O)/C(=C/c3ccc(OC)c(Br)c3)C2=O)cc1	HePTP inh 55 (no result: Hsp90 block, DUSP1 inh, BAP1 inh, Cdc25B inh)
O=C(O)c1cccc(N2C(=O)c3ccc(OCCOc4ccc5c(c4)C(=O)N(c4cccc(C(=O)O)c4)C5=O)cc3C2=O)c1	HePTP inh 104 (no result: Hsp90 block, DUSP1 inh, BAP1 inh, Cdc25B inh)
O=C(O)c1ccc(/C=C2\SC(=O)N(c3ccc(F)cc3)C2=O)cc1	HePTP inh 100 (no result: Hsp90 block, DUSP1 inh, BAP1 inh, Cdc25B inh)
COc1cc(/C=C2\SC(=S)NC2=O)cc(Br)c1OC(C)=O	none (no result: Hsp90 block, DUSP1 inh, BAP1 inh, Cdc25B inh)
COc1c(Br)cc(/C=C2\SC(=S)NC2=O)cc1Br	HePTP inh 103 (no result: Hsp90 block, DUSP1 inh, BAP1 inh, Cdc25B inh)
O=C(O)c1cccc(N2C(=O)c3ccc(C(=O)c4ccc5c(c4)C(=O)N(c4cccc(C(=O)O)c4)C5=O)cc3C2=O)c1	none (no result: HePTP inh, Hsp90 block, DUSP1 inh, Cdc25B inh)
N#Cc1c(NC(=O)CSc2ncnc3c2cnn3-c2ccccc2Cl)sc2c1CCCC2	BAP1 inh active
O=C(NC(=S)Nc1ccc(Cl)cc1)c1ccco1	none (no result: Hsp90 block, DUSP1 inh, BAP1 inh, Cdc25B inh)
COc1ccc2c3c(cccc13)NN=C2C	Hsp90 block 86
CCOc1ccc(-c2cc(C(=O)N/N=C/c3ccc(C(=O)OC)cc3)[nH]n2)cc1	none (no result: Hsp90 block, DUSP1 inh, BAP1 inh, Cdc25B inh)
C/C(O)=C/c1nc2ccccc2n(-c2ccccc2)c1=O	none (no result: Hsp90 block, DUSP1 inh, BAP1 inh, Cdc25B inh)
COc1ccc(S(=O)(=O)Nc2nccs2)cc1	none (no result: Hsp90 block, DUSP1 inh, BAP1 inh, Cdc25B inh)
Cc1[nH]c2c(Cl)cccc2c(=O)c1CN1CCCC1	Cdc25B inh 63
CCOC(=O)c1ccc(N2NC(=O)/C(=C/c3cc(OC)c(O)c(OC)c3)C2=O)cc1	HePTP inh 89 (no result: Hsp90 block, DUSP1 inh, BAP1 inh, Cdc25B inh)
COc1cc(/C=C2/SC(=S)NC2=O)cc(Cl)c1OCc1ccc(Cl)cc1Cl	HePTP inh 102 (no result: Hsp90 block, DUSP1 inh, BAP1 inh, Cdc25B inh)
O=C1NC(=S)S/C1=C/c1cc(I)c(O)c(I)c1	HePTP inh 101 (no result: Hsp90 block, DUSP1 inh, BAP1 inh, Cdc25B inh)
Cc1ccc(S(=O)(=O)NC(C)c2ccccc2)cc1 (stereo unspecified)	none (no result: Hsp90 block, DUSP1 inh, BAP1 inh, Cdc25B inh)
O=c1oc2cc(O)c([N+](=O)[O-])cc2cc1-c1csc(-c2ccc(Cl)cc2)n1	none (no result: Hsp90 block, DUSP1 inh, BAP1 inh, Cdc25B inh)
CCCCNc1cc(C(=O)O)cc(S(N)(=O)=O)c1Oc1ccccc1	none (not shown: BAP1 inh)
NC1=NC(=O)/C(=C/c2ccc(-c3cc([N+](=O)[O-])ccc3Cl)o2)S1	HePTP inh 99 (no result: Hsp90 block, DUSP1 inh, BAP1 inh, Cdc25B inh)

Screens (PubChem BioAssay)
